Columns and labels:
Assay in all cases: SPOT peptide array binding signal intensity (averaged, normalized) (arbitrary units (background-subtracted, floor 0; scale differs between SH3 domains)); higher = stronger binding of the SH3 domain to the peptide
[1] = target: AgAbp1
Procedure, shortened: (§1)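 GST-fused SH3 domains, from four yeast species, were produced in E. coli BL21(DE3) and captured on glutathione Sepharose. Membranes of cellulose carrying synthetic 15-mer peptides, in which cysteines had been replaced by serines, were exposed to each domain at 10 μg/ml overnight at 4°C in TBS-based blocking buffer. After anti-GST antibody, an HRP anti-mouse secondary and luminol, spots were imaged and quantified using Genespotter. Binding signal is normalized and background-subtracted spot intensity, averaged over replicates, in arbitrary units that differ between domains.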

[2] = target: AgBbc1
Procedure, shortened: as §1

[3] = target: AgBem1-D1
Procedure, shortened: as §1

[4] = target: AgBzz1-D1
Procedure, shortened: as §1

[5] = target: AgBzz1-D2
Procedure, shortened: as §1

[6] = target: AgCyk3
Procedure, shortened: as §1

[7] = target: AgFus1
Procedure, shortened: as §1

[8] = target: AgHof1
Procedure, shortened: as §1

[9] = target: AgHse1
Procedure, shortened: as §1

[10] = target: AgLsb1
Procedure, shortened: as §1

[11] = target: AgLsb4
Procedure, shortened: as §1

[12] = target: AgMyo5
Procedure, shortened: as §1

[13] = target: AgNbp2
Procedure, shortened: as §1

[14] = target: AgRvs167
Procedure, shortened: as §1

[15] = target: AgSho1
Procedure, shortened: as §1

[16] = target: AgSla1-D1-D2
Procedure, shortened: as §1

[17] = target: AgSla1-D3
Procedure, shortened: as §1

[18] = target: CaAbp1-D1
Procedure, shortened: as §1

[19] = target: CaAbp1-D2
Procedure, shortened: as §1

[20] = target: CaBbc1
Procedure, shortened: as §1

[21] = target: CaBem1-D1
Procedure, shortened: as §1

[22] = target: CaBzz1-D1
Procedure, shortened: as §1

[23] = target: CaBzz1-D2
Procedure, shortened: as §1

[24] = target: CaCyk3
Procedure, shortened: as §1

[25] = target: CaFus1
Procedure, shortened: as §1

[26] = target: CaHof1
Procedure, shortened: as §1

[27] = target: CaHse1
Procedure, shortened: as §1

[28] = target: CaLsb1
Procedure, shortened: as §1

[29] = target: CaLsb4
Procedure, shortened: as §1

[30] = target: CaMyo5
Procedure, shortened: as §1

[31] = target: CaNbp2
Procedure, shortened: as §1

[32] = target: CaRvs167
Procedure, shortened: as §1

[33] = target: CaRvs167-3
Procedure, shortened: as §1

[34] = target: CaSho1
Procedure, shortened: as §1

[35] = target: CaSla1-D1-D2
Procedure, shortened: as §1

[36] = target: CaSla1-D3
Procedure, shortened: as §1

[37] = target: ScAbp1
Procedure, shortened: as §1

[38] = target: ScBbc1
Procedure, shortened: as §1

[39] = target: ScBem1-D1
Procedure, shortened: as §1

[40] = target: ScBzz1-D1
Procedure, shortened: as §1

[41] = target: ScBzz1-D2
Procedure, shortened: as §1

[42] = target: ScCyk3
Procedure, shortened: as §1

[43] = target: ScFus1
Procedure, shortened: as §1

[44] = target: ScHof1
Procedure, shortened: as §1

[45] = target: ScHse1
Procedure, shortened: as §1

[46] = target: ScLsb1
Procedure, shortened: as §1

[47] = target: ScLsb2
Procedure, shortened: as §1

[48] = target: ScLsb3
Procedure, shortened: as §1

[49] = target: ScLsb4
Procedure, shortened: as §1

[50] = target: ScMyo3
Procedure, shortened: as §1

[51] = target: ScMyo5
Procedure, shortened: as §1

[52] = target: ScNbp2
Procedure, shortened: as §1

[53] = target: ScPex13
Procedure, shortened: as §1

[54] = target: ScRvs167
Procedure, shortened: as §1

[55] = target: ScSho1
Procedure, shortened: as §1

[56] = target: ScSla1-D1-D2
Procedure, shortened: as §1

[57] = target: ScSla1-D3
Procedure, shortened: as §1

[58] = target: SpAbp1-D1
Procedure, shortened: as §1

[59] = target: SpBbc1
Procedure, shortened: as §1

[60] = target: SpBzz1-D1
Procedure, shortened: as §1

[61] = target: SpBzz1-D2
Procedure, shortened: as §1

[62] = target: SpCyk3
Procedure, shortened: as §1

[63] = target: SpHof1
Procedure, shortened: as §1

[64] = target: SpHof1-2
Procedure, shortened: as §1

[65] = target: SpHof1-3
Procedure, shortened: as §1

[66] = target: SpHse1
Procedure, shortened: as §1

[67] = target: SpLsb1
Procedure, shortened: as §1

[68] = target: SpLsb4
Procedure, shortened: as §1

[69] = target: SpMyo1
Procedure, shortened: as §1

[70] = target: SpNbp2
Procedure, shortened: as §1

[71] = target: SpPex13
Procedure, shortened: as §1

[72] = target: SpRvs167
Procedure, shortened: as §1

[73] = target: SpSla1-D1-D2
Procedure, shortened: as §1

[74] = target: SpSla1-D3
Procedure, shortened: as §1

Binder: VKPRQLFPIPLNKVD
- SPOT peptide array binding signal intensity [1]: 5
- SPOT peptide array binding signal intensity [2]: ≤ 0
- SPOT peptide array binding signal intensity [3]: 14.5
- SPOT peptide array binding signal intensity [4]: 61
- SPOT peptide array binding signal intensity [5]: 40.5
- SPOT peptide array binding signal intensity [6]: ≤ 0
- SPOT peptide array binding signal intensity [7]: 23
- SPOT peptide array binding signal intensity [8]: 56.2
- SPOT peptide array binding signal intensity [9]: 60.5
- SPOT peptide array binding signal intensity [10]: 1600
- SPOT peptide array binding signal intensity [11]: ≤ 0
- SPOT peptide array binding signal intensity [12]: 1
- SPOT peptide array binding signal intensity [13]: 18
- SPOT peptide array binding signal intensity [14]: 5
- SPOT peptide array binding signal intensity [15]: 8
- SPOT peptide array binding signal intensity [16]: 1
- SPOT peptide array binding signal intensity [17]: 8.5
- SPOT peptide array binding signal intensity [18]: 98
- SPOT peptide array binding signal intensity [19]: 43
- SPOT peptide array binding signal intensity [20]: 9
- SPOT peptide array binding signal intensity [21]: 14
- SPOT peptide array binding signal intensity [22]: 110
- SPOT peptide array binding signal intensity [23]: 59
- SPOT peptide array binding signal intensity [24]: ≤ 0
- SPOT peptide array binding signal intensity [25]: 138
- SPOT peptide array binding signal intensity [26]: 2
- SPOT peptide array binding signal intensity [27]: 3.25
- SPOT peptide array binding signal intensity [28]: 0.5
- SPOT peptide array binding signal intensity [29]: 7
- SPOT peptide array binding signal intensity [30]: 1
- SPOT peptide array binding signal intensity [31]: 105
- SPOT peptide array binding signal intensity [32]: 54.5
- SPOT peptide array binding signal intensity [33]: 3
- SPOT peptide array binding signal intensity [34]: 30
- SPOT peptide array binding signal intensity [35]: ≤ 0
- SPOT peptide array binding signal intensity [36]: 3.25
- SPOT peptide array binding signal intensity [37]: 71
- SPOT peptide array binding signal intensity [38]: ≤ 0
- SPOT peptide array binding signal intensity [39]: ≤ 0
- SPOT peptide array binding signal intensity [40]: 17
- SPOT peptide array binding signal intensity [41]: 135
- SPOT peptide array binding signal intensity [42]: 3
- SPOT peptide array binding signal intensity [43]: 11
- SPOT peptide array binding signal intensity [44]: 3.75
- SPOT peptide array binding signal intensity [45]: 196
- SPOT peptide array binding signal intensity [46]: 374
- SPOT peptide array binding signal intensity [47]: 201
- SPOT peptide array binding signal intensity [48]: 54.5
- SPOT peptide array binding signal intensity [49]: ≤ 0
- SPOT peptide array binding signal intensity [50]: 2
- SPOT peptide array binding signal intensity [51]: 4
- SPOT peptide array binding signal intensity [52]: 18
- SPOT peptide array binding signal intensity [53]: 1.5
- SPOT peptide array binding signal intensity [54]: 48.3
- SPOT peptide array binding signal intensity [55]: 139
- SPOT peptide array binding signal intensity [56]: 1.5
- SPOT peptide array binding signal intensity [57]: ≤ 0
- SPOT peptide array binding signal intensity [58]: 29
- SPOT peptide array binding signal intensity [59]: ≤ 0
- SPOT peptide array binding signal intensity [60]: 156
- SPOT peptide array binding signal intensity [61]: ≤ 0
- SPOT peptide array binding signal intensity [62]: ≤ 0
- SPOT peptide array binding signal intensity [63]: 11.5
- SPOT peptide array binding signal intensity [64]: 5.5
- SPOT peptide array binding signal intensity [65]: 310
- SPOT peptide array binding signal intensity [66]: 84.5
- SPOT peptide array binding signal intensity [67]: 133
- SPOT peptide array binding signal intensity [68]: 28.5
- SPOT peptide array binding signal intensity [69]: 3.25
- SPOT peptide array binding signal intensity [70]: 21.5
- SPOT peptide array binding signal intensity [71]: 6
- SPOT peptide array binding signal intensity [72]: 10
- SPOT peptide array binding signal intensity [73]: ≤ 0
- SPOT peptide array binding signal intensity [74]: ≤ 0
